Source: PubChem BioAssay (EPA / NIEHS)
Several values for one entry are separate records, joined by “and”; a condition that tells them apart may be missing. Equal entries are not always repeated. Records with an inconclusive call do not appear. Some compounds were tested as several samples or in several runs, with calls that do not always agree. Activity calls are given as the source filed them. How the source made its calls, unless noted: active means hit-call score of the fitted dose curve at least 0.9, where 1 is the maximum; inconclusive means response in the unintended direction; inactive means score below 0.9.

What was measured:
[1] = target: Glucocorticoid receptor (Homo sapiens) (UniProt P04150); experiment: NVS_NR_hGR: NovaScreen (NVS) Nuclear Receptor Binding Assay for human Glucocorticoid Receptor (GR) (AID 2283363);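 on AC50: activity is loss of specific radioligand binding signal relative to DMSO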
In short: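 Filter scintillation readout of tritiated/iodinated radioligand displaced by test chemical; cell-free extracted protein; 16 h. DMSO = negative control/baseline. Duplicate single-point 25 uM screen, then concentration-response on actives.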

[2] = target: Nuclear receptor subfamily 1 group I member 2 (Homo sapiens) (UniProt O75469); experiment: NVS_NR_hPXR: NovaScreen (NVS) Nuclear Receptor Binding Assay for human Pregnane X Receptor (PXR) (AID 2283365);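 further: a drop in FRET signal versus DMSO baseline means the compound binds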
In short: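 Human PXR protein, cell-free; compound added, incubated 2 h, TR-FRET read. Signal decrease vs DMSO = binding. Screened 25 uM duplicate, actives re-run as dilution series.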

[3] = target: Estrogen receptor beta (Homo sapiens) (UniProt Q92731); experiment: OT_ER_ERbERb_1440: Odyssey Thera (OT) 24-hour HEK293T Protein-Complementation Assay for Estrogen Receptor-beta/-beta Homodimer (AID 2283380);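 further: scored as signal increase over DMSO baseline for both agonists and antagonists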
In short: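 HEK293T cells stably expressing ER beta LBD (aa 310-547) homodimer fragment-complementation reporter, dosed 24 h. Cells formaldehyde-fixed, Draq5-stained; gain in nuclear (agonist) or nuclear plus cytoplasmic (antagonist) fluorescence versus DMSO read by laser scanning cytometry.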

[4] = target: Estrogen receptor (Homo sapiens) (UniProt P03372); experiment: OT_ERa_GFPERaERE_0480: Odyssey Thera (OT) 8-hour HeLa Transcription Induction Assay for Estrogen Receptor (AID 2283381; active means hit-call score of the fitted dose curve at least 0.9, where 1 is the maximum; inactive means score below 0.9)
In short: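 Fluorescence microscopy with high-content image analysis measures ERE-driven GFP induction in HeLa cells at 8 h post-dose. Increases fitted against DMSO baseline.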

[5] = target: Estrogen receptor (Homo sapiens) (UniProt P03372); experiment: OT_ERa_GFPERaERE_0120: Odyssey Thera (OT) 2-hour HeLa Transcription Induction Assay for Estrogen Receptor (AID 2283382)
In short: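 Fluorescence-microscopy images of the GFP-ERα/ERE reporter, scored by high-content image algorithms, give the readout. HeLa exposure lasted 2 h, and only signal increase over DMSO was fitted.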

[6] = target: Bile acid receptor (Homo sapiens) (UniProt Q96RI1); experiment: OT_FXR_FXRSRC1_0480: Odyssey Thera (OT) 8-hour HEK293T Protein-Complementation Assay for Farnesoid X receptor/SRC-1 Co-activator (AID 2283383)
In short: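 Binding of FXR to coactivator SRC-1 was read as fluorescence from a reconstituted split reporter in HEK293T cells, 8 h after chemical addition. Only increases in signal versus DMSO were fit.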

[7] = target: Bile acid receptor (Homo sapiens) (UniProt Q96RI1); experiment: OT_FXR_FXRSRC1_1440: Odyssey Thera (OT) 24-hour HEK293T Protein-Complementation Assay for Farnesoid X receptor/SRC-1 Co-activator (AID 2283384)
In short: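 Protein-fragment complementation: FXR and SRC-1 fused to reporter fragments that reassemble on interaction, read by fluorescence intensity. Human HEK293T cells measured 24 h post-dose; positive-direction fit versus DMSO.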

[8] = target: Retinoic acid receptor RXR-alpha (Homo sapiens) (UniProt P19793); experiment: OT_NURR1_NURR1RXRa_0480: Odyssey Thera (OT) 8-hour HEK293T Protein Complementation Assay for Nurr1/retinoid X receptor (RXR) (AID 2283385)
In short: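 Interaction of Nurr1 with RXRα read as reconstituted reporter fluorescence in a HEK293T fragment-complementation system, 8 h post-treatment; increase over DMSO baseline analysed.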

[9] = target: Peroxisome proliferator-activated receptor gamma (Homo sapiens) (UniProt P37231); experiment: NVS_NR_hPPARg: NovaScreen (NVS) Nuclear Receptor Binding Assay for human Peroxisome Proliferator-activated Receptor gamma (PPARg) (AID 2283370)
In short: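 Chemicals were tested first in duplicate at 25 uM, then in concentration series if active. Binding to cell-free PPARg protein was measured by fluorescence polarization after 2 h, with loss of signal scored against DMSO.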

[10] = target: human Dopamine Transporter (DAT), SLC6A3 (gene 6531) (UniProt Q01959); experiment: NVS_TR_hDAT: NovaScreen (NVS) Transporter Assay for human Dopamine Transporter (DAT) (AID 2283374);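 further: activity means loss of bound radioligand signal relative to DMSO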
In short: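 hDAT membranes + tritiated/iodinated radioligand, competitive displacement; 1 h; filter scintillation readout. Single conc 25 uM (duplicate), then conc-response for actives. DMSO = negative control.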

[11] = target: human Serotonin Transporter (SERT), SLC6A4 (gene 6532) (UniProt P31645); experiment: NVS_TR_hSERT: NovaScreen (NVS) Transporter Assay for human Serotonin Transporter (SERT) (AID 2283372)
In short: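 Human platelet membrane preparation; displacement of radioligand from serotonin transporter measured after 1 h by filtration and scintillation counting. Single 25 uM duplicate screen, then concentration series for actives, with DMSO as negative baseline.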

[12] = target: Norway rat Vesicular Monoamine Transporter (VMAT2), neurotransmitter transporter, Slc18a2 (gene 25549) (UniProt Q01827); experiment: NVS_TR_rVMAT2: NovaScreen (NVS) Transporter Assay for Norway rat Vesicular Monoamine Transporter (VMAT2), neurotransmitter transporter (AID 2283376);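 further: actives lower the bound radioligand signal below the DMSO level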
In short: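 Filter-based scintillation counting of radioligand bound to rat forebrain-derived VMAT2 protein, cell-free, 1 h post-dose. Signal loss relative to DMSO control scored; single-concentration duplicate screen (25 uM) followed by concentration-response testing of actives.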

[13] = target: Agonist Androgen Response Element (ARE), AR (gene 367) (UniProt P10275); experiment: OT_AR_ARELUC_AG_1440: Odyssey Thera (OT) 24-hour CHO-K1 Luciferase Assay for Agonist Androgen Response Element (ARE) (AID 2283379)
In short: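 Gain-of-signal reporter endpoint: cells (CHO-K1, hamster) are treated 24 h, luciferin/ATP reagent added, and luminescence compared with DMSO baseline.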

[14] = target: human Norepinephrine Transporter (NET), SLC6A2 (gene 6530) (UniProt P23975); experiment: NVS_TR_hNET: NovaScreen (NVS) Transporter Assay for human Norepinephrine Transporter (NET) (AID 2283377);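 further: cell-free membrane protein extracted from CHO cells expressing human NET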;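 on AC50: displacement of radioligand from human NET seen as loss of scintillation signal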
In short: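 CHO cell extracts expressing the transporter; tritiated or iodinated tracer displaced competitively; filtration plus scintillation readout at 1 h. Single-point duplicates at 25 uM, concentration series for follow-up; activity = signal drop relative to DMSO.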

[15] = target: mouse Estrogen Receptor alpha (Era), Esr1 (gene 13982) (UniProt P19785); experiment: NVS_NR_mERa: NovaScreen (NVS) Nuclear Receptor Binding Assay for mouse Estrogen Receptor alpha (Era) (AID 2283378);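 further: hit means loss of bound radioligand signal relative to DMSO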
In short: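 Extracted mouse Era incubated with tritiated or iodinated radioligand plus test chemical, 18 h. Bound fraction separated on filters, counted by scintillation. DMSO = negative control/baseline; duplicate single-point at 25 uM, then concentration-response follow-up.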

[16] = target: guinea pig Sigma Receptor, Non-selective Binding, SIGMAR1 (gene 100135589) (UniProt Q60492); experiment: NVS_OR_gSIGMA_NonSelective: NovaScreen (NVS) Nuclear Receptor Binding Assay for guinea pig Sigma Receptor, Non-selective Binding (AID 2283367)
In short: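 Membranes from guinea pig brain incubated with radioligand and test chemical for 1 h, then filtered and scintillation-counted. Duplicate primary testing at 25 uM, with concentration-series follow-up for actives.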

[17] = target: rat Serotonin Transporter (SERT), Slc6a4 (gene 25553) (UniProt P31652); experiment: NVS_TR_rSERT: NovaScreen (NVS) Transporter Assay for rat Serotonin Transporter (SERT) (AID 2283375)
In short: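 Filtration-based radiodetection quantified loss of specific radioligand binding in rat forebrain membranes after 1 hour of chemical exposure, relative to DMSO. Chemicals were first tested in duplicate at 25 uM.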

[18] = tested on: rat Norepinephrine Transporter (NET), gene 83511; experiment: NVS_TR_rNET: NovaScreen (NVS) Transporter Assay for rat Norepinephrine Transporter (NET) (AID 2283373)
In short: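 Competitive radioligand displacement at the rat NET using forebrain membrane preparations, 1 h incubation, filter-based scintillation readout. Primary testing in duplicate at a single 25 uM concentration; confirmed actives retested across concentrations.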

Measured: AC50

Sequence of human Dopamine Transporter (DAT), SLC6A3 (gene 6531) (Q01959 whole entry, looked up): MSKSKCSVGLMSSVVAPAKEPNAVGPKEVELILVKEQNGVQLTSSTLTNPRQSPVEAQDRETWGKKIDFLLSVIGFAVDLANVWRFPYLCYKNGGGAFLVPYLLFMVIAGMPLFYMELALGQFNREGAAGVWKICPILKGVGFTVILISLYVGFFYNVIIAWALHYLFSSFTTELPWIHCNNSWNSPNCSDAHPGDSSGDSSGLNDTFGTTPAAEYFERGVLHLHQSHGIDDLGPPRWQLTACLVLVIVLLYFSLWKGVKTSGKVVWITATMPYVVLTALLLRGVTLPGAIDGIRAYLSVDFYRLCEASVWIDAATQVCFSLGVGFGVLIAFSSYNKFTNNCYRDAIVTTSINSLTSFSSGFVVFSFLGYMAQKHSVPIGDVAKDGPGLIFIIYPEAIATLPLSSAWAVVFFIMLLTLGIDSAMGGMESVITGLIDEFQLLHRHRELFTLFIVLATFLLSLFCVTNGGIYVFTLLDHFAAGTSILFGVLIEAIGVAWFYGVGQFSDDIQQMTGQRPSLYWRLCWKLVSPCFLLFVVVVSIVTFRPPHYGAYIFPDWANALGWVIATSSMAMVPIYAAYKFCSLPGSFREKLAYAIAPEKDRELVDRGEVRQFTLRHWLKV
Sequence of Estrogen receptor beta (Homo sapiens) (Q92731 whole entry, looked up, the tested form may be a part): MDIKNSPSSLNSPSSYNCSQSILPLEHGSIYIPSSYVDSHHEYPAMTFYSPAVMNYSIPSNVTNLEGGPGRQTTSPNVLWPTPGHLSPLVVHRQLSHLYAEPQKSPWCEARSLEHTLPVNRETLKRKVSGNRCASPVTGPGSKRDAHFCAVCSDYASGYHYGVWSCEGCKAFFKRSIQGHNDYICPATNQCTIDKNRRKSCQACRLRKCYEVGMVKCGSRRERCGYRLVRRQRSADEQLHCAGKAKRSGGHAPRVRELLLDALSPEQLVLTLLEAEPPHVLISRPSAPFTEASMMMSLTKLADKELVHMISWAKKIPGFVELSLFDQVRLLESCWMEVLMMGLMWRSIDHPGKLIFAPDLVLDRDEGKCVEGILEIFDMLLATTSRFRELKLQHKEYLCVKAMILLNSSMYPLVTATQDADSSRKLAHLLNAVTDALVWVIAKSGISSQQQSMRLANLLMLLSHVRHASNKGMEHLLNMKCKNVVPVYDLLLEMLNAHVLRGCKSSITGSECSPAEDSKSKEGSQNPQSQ
Sequence of Peroxisome proliferator-activated receptor gamma (Homo sapiens) (P37231 whole entry, looked up): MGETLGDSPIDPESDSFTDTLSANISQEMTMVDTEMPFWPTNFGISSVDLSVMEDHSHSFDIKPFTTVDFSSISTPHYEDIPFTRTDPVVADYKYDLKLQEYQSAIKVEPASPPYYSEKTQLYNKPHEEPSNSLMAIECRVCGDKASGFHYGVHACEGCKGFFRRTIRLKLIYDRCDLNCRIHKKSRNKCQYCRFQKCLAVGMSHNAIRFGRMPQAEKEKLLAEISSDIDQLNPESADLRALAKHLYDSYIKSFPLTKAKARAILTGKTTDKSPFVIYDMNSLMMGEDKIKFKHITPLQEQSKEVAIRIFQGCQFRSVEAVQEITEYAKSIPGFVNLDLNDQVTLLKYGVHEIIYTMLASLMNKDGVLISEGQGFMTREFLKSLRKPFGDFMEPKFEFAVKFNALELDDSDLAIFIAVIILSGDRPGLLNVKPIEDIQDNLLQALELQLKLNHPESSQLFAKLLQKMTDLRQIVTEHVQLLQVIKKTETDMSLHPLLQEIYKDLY
Sequence of mouse Estrogen Receptor alpha (Era), Esr1 (gene 13982) (P19785 whole entry, looked up): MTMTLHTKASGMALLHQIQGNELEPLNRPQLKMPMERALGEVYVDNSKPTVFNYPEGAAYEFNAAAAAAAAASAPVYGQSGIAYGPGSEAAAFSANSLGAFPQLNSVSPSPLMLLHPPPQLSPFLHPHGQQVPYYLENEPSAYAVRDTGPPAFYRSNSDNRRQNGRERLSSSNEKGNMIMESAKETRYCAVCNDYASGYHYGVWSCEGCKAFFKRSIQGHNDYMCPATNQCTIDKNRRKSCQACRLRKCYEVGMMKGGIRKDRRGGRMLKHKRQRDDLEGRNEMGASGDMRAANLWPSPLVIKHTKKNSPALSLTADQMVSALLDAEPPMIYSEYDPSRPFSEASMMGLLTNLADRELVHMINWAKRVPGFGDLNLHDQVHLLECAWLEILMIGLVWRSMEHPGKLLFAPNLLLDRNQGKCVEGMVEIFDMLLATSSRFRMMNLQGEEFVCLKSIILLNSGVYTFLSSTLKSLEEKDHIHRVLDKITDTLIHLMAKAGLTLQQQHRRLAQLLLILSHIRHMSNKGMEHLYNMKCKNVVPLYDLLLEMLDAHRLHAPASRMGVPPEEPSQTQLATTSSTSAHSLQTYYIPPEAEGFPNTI
Sequence of Norway rat Vesicular Monoamine Transporter (VMAT2), neurotransmitter transporter, Slc18a2 (gene 25549) (Q01827 whole entry, looked up): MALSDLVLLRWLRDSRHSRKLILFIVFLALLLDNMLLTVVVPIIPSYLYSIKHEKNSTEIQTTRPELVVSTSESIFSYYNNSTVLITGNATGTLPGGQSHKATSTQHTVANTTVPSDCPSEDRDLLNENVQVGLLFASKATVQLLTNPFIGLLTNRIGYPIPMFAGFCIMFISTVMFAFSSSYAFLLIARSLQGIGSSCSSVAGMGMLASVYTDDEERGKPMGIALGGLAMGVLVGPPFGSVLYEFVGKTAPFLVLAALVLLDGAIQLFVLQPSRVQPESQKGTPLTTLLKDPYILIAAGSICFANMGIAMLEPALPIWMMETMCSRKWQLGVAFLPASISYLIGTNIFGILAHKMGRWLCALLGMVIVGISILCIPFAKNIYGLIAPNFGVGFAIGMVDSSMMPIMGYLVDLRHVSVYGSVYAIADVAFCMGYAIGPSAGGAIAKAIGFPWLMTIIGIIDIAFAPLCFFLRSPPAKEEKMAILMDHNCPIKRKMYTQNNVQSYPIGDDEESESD
Sequence of Bile acid receptor (Homo sapiens) (Q96RI1 whole entry, looked up, the tested form may be a part): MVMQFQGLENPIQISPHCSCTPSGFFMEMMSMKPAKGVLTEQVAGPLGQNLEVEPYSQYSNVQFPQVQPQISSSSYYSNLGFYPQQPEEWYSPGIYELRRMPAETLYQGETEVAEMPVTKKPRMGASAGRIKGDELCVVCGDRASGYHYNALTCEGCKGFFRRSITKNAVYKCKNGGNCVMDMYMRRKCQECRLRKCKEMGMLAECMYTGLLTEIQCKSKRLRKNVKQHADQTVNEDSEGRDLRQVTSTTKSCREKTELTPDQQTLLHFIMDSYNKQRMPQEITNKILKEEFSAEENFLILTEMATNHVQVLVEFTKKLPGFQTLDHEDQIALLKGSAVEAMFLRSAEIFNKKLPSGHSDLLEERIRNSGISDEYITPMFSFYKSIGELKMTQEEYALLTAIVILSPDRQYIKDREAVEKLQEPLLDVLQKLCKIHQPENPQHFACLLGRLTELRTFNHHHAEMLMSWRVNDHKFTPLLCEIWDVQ
Sequence of Nuclear receptor subfamily 1 group I member 2 (Homo sapiens) (O75469 whole entry, looked up): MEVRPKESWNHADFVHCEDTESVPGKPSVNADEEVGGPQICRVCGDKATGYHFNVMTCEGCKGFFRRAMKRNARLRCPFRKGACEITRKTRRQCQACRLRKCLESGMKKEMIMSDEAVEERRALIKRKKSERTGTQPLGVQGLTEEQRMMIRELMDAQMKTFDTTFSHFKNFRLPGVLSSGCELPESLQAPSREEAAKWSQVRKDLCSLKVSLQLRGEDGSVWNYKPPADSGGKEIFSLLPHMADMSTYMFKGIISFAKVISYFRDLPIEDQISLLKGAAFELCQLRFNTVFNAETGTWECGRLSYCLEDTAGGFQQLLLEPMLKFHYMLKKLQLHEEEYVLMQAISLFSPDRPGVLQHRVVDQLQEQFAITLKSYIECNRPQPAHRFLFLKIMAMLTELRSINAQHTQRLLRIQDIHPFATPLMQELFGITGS
Sequence of human Norepinephrine Transporter (NET), SLC6A2 (gene 6530) (P23975 whole entry, looked up): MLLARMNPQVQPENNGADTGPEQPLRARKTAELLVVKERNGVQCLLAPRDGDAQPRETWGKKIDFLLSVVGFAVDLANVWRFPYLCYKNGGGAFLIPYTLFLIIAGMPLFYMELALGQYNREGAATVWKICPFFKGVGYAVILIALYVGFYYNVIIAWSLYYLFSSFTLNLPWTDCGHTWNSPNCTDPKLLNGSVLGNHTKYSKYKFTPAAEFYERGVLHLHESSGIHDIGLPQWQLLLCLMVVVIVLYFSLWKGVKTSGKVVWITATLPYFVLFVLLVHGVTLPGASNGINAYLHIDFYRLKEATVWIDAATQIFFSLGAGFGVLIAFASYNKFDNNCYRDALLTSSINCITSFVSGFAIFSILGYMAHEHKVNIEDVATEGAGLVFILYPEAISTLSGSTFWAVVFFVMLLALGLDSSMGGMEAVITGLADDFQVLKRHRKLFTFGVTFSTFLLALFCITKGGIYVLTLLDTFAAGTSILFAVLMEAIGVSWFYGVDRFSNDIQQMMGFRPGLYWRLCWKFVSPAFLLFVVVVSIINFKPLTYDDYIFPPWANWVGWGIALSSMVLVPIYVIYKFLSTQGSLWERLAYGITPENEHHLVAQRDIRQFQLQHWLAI
Sequence of Retinoic acid receptor RXR-alpha (Homo sapiens) (P19793 whole entry, looked up, the tested form may be a part): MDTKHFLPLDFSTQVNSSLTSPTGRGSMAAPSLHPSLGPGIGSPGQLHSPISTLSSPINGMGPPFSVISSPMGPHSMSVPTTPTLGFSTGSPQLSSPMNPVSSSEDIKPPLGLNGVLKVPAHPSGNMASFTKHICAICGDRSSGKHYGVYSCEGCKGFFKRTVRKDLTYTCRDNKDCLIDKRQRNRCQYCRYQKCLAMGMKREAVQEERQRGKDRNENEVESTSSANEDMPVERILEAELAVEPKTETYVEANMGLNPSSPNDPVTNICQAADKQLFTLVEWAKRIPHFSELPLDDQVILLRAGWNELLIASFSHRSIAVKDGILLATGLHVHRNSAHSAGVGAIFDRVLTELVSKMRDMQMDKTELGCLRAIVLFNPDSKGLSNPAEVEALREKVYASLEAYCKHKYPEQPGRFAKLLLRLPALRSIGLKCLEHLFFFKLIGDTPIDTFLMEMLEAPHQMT
Sequence of guinea pig Sigma Receptor, Non-selective Binding, SIGMAR1 (gene 100135589) (Q60492 whole entry, looked up): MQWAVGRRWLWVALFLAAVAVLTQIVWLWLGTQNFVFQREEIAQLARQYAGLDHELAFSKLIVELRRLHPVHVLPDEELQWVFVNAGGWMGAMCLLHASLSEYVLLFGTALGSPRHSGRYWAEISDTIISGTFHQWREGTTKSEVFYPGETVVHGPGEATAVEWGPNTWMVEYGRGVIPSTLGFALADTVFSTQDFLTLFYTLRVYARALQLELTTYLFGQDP

OCC(O)CO
active: [1] 4.96 µM | [2] 5.1 µM
inactive: [3] | [4] | [5] | [6] | [7] | [8]

COc1ccc(O)c(C(C)(C)C)c1
inactive: [9] | [4] | [5] | [6] | [7] | [8]
active: [10] 8.78 µM | [3] 57.3 µM

CC1=C2C[C@H]3[C@@H](CC=C4C[C@@H](O)CC[C@@]43C)[C@@H]2CC[C@]12O[C@@H]1C[C@H](C)CN[C@H]1[C@H]2C
inactive: [2] | [11] | [12] | [13] | [4] | [5] | [6] | [7] | [8]

ClC1=C(Cl)[C@]2(Cl)[C@@H]3[C@@H]4C[C@@H]([C@H]5O[C@@H]45)[C@@H]3[C@@]1(Cl)C2(Cl)Cl
active: [8] 77.7 µM and 81.5 µM
inactive: [1] | [9] | [4] | [5]

CCOC(=O)C(O)(c1ccc(Cl)cc1)c1ccc(Cl)cc1
active: [10] 3.45 µM | [14] 15.5 µM
inactive: [1] | [15] | [13] | [3] | [4] | [5]

O=C(O)C(F)(F)C(F)(F)C(F)(F)C(F)(F)C(F)(F)C(F)(F)C(F)(F)C(F)(F)C(F)(F)F
active: [2] 25 µM | [9] 8.21 µM | [14] 25 µM
inactive: [1] | [15] | [4] | [5] | [8]

CCCN(CCC)N=O
inactive: [16] | [15] | [3] | [4] | [5] | [8]

CC(C)C(=O)OCC(C)(C)C(OC(=O)C(C)C)C(C)C (stereo not given)
inactive: [9] | [14] | [15] | [3] | [4] | [5]

CCCCCCCCCC[N+](C)(C)CCCCCCCCCC
active: [1] 5.53 µM | [16] 0.432 µM | [11] 13.4 µM | [10] 5.73 µM | [17] 12.6 µM | [12] 13.4 µM | [14] 1.46 µM | [15] 5.55 µM | [4] 17.1 µM | [5] 16.1 µM
inactive: [9] | [6] | [7]

CC(c1ccc(O)cc1)(c1ccc(O)cc1)c1ccc(O)cc1
active: [9] 4.96 µM | [15] 0.768 µM | [4] 3.62 µM | [5] 2.96 µM
inactive: [8]

CCCCCCCCCc1ccc(O)cc1
active: [3] 12.5 µM and 12.1 µM | [8] 50 µM
inactive: [9] | [15] | [4] | [5] | [8]

CCC(C)(c1ccc(O)cc1)c1ccc(O)cc1
inactive: [18] | [6] | [7] | [8]
active: [2] 16.7 µM and 11.4 µM and 9.16 µM | [9] 5.51 µM | [10] 7.9 µM | [12] 5.28 µM | [14] 8.33 µM | [5] 213 nM [middle of 5 runs] | [6] 12.1 µM | [7] 30.2 µM and 32.2 µM | [8] 30.8 µM and 67 µM and 68.3 µM

Oc1ccc(Cl)cc1Cl
inactive: [9] | [15] | [3] | [4] | [5] | [6] | [7] | [8]
active: [14] 9.75 µM
